From PubChem
A selection: hits, their analogues and other compounds. The true share with any hit is near 12%.
TDP1 block: TDP1 (human) enzyme inhibition | Q9NUW8 | recombinant TDP1, AlphaScreen DNA substrate cleavage | Potency, µM (doses to about 130 µM), inactives show at the highest dose activity change, negative = inhibition, usual class: inhibitors | actives 0.28% (n = 350,000) | AID 485290; further: on the % scale 0 is the no-effect control and ±100 the full control effect; nearly all actives have a fitted effect of over 40% in size
Target sequence (Q9NUW8 whole entry, looked up): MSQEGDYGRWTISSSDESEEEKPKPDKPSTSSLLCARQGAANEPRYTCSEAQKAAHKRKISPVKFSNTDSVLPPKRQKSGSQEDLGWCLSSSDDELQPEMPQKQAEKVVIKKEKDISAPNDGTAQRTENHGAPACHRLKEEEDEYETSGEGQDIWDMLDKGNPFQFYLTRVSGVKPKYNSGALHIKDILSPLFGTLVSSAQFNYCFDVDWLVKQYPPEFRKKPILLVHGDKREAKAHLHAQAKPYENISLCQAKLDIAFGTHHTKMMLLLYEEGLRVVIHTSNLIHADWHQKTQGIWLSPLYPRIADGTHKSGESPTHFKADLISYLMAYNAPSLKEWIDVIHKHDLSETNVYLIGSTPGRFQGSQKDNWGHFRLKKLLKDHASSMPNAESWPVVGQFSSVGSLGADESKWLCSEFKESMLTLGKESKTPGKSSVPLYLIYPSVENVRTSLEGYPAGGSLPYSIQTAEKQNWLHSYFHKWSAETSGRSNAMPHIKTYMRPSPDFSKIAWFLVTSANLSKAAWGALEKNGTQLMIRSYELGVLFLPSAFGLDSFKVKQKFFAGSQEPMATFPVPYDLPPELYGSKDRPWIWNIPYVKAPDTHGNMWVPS
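Signal: AlphaScreen proximity between streptavidin donor and anti-FITC acceptor beads on intact substrate. Reaction: Tdp1 1 nM, substrate 15 nM final, 5 min RT after 15 min compound preincubation.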
BAZ2B block: inhibitors of human BAZ2B bromodomain; Q9UIF8; AlphaScreen BAZ2B-H3K14Ac peptide displacement; Potency, µM (highest dose often 114 µM), for inactives: at the top dose activity change, negative = inhibition, usual class: inhibitors; actives 4.4% (n = 360,000); AID 504333; further: on the % scale 0 is the no-effect control and ±100 the full control effect; nearly all actives have a fitted effect of over 60% in size
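In this displacement format the biotinylated H3(5-23) peptide acetylated at Lys14 serves as ligand at 50 nM, with BAZ2B at 50 nM in PBS pH 7.4 containing 0.01% Tween-20. Donor and acceptor beads are 10 ug/mL final.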
G9a block: blocks human histone lysine methyltransferase G9a. Q96KQ7. G9a H3K9 monomethylation, AlphaScreen, 2 h. Potency, µM (highest dose often 102 µM), inactives show top-dose activity, negative = inhibition, hits mostly inhibitors. actives 8.8% (n = 350,000); further: on the % scale 0 is the no-effect control and ±100 the full control effect; nearly all actives have a fitted effect of over 75% in size
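Compounds were preincubated with 20 nM G9a for 15 min, after which biotinylated H3K9 peptide (500 nM) and SAM (20 uM) started a 2 h room-temperature reaction. Monomethylated product was quantified by antibody-based AlphaScreen chemiluminescence.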
Sfp inh: inhibitors of Bacillus subtilis Sfp phosphopantetheinyl transferase; AID 1490; Biochemical Sfp PPTase activity, qHTS; Potency, µM, for inactives: largest response in the series, negative = inhibition, hits mostly inhibitors; actives 3.5% (n = 310,000); Q9F4F7;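 further: the enzyme is Sfp with the accession as filed and its product quenches rhodamine fluorescence; 0% = enzyme reaction without inhibitor and -100% = no enzyme wells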
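Sfp 15 nM + cpd, 15 min RT; start w/ rhodamine-CoA 5 uM, BHQ-2-YbbR 12.5 uM (final); 50 mM Hepes pH 7.6, 10 mM MgCl2, 0.01% NP-40, 0.01% BSA; read 525/598 nm at 0 and 30 min.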
HP1b binding inh: inhibitors of HP1-beta chromodomain binding to methylated histone tails; P83916; AlphaScreen HP1-beta / biotin-H3K9me3 peptide binding; Potency, µM (highest dose often 114 µM), inactives show at the top dose activity change, negative = inhibition, most hits filed as inhibitors; actives 0.56% (n = 390,000); further: nearly all actives have a fitted effect of over 70% in size
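HP1-beta protein (50 nM final) preincubated 30 min at room temperature with biotinylated H3(1-18)K9me3 peptide (50 nM) in PBS pH 7.4, 0.01% Tween-20, then compound added for 30 min. AlphaScreen streptavidin donor/nickel chelate acceptor beads (10 ug/mL final), 30 min dark, luminescence read.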
JMJD2A Tudor inh: blocks the human JMJD2A Tudor domain. Potency, µM (top dose mostly 114 µM), for inactives: at the top dose activity change, negative = inhibition, usual class: inhibitors. actives 4.4% (n = 390,000). O75164. AlphaScreen JMJD2A-Tudor / H3K4me3 peptide binding; further: on the % scale 0 is the no-effect control and ±100 the full control effect; nearly all actives have a fitted effect of over 50% in size
* marks the source's active call; other numbers are inactive results; u = inconclusive; x = no result shown; ! = a repeat was not active; [ ] = dose if it differs, or a comment. The call rests on the fitted dose curve; in most records, active means well fitted curve in the direction sought with a large enough effect; inconclusive means small, poorly fitted or top-dose-only effect, or another doubt; inactive means no such curve, though single readings can be large; an effect the other way counts as inactive or inconclusive. Potency means the concentration at half of the fitted maximal effect.

SMILES	TDP1 block	BAZ2B block	G9a block	Sfp inh	HP1b binding inh	JMJD2A Tudor inh
Cn1cc(C(=O)C(=O)N[C@H]2CN3CCC2CC3)c2ccccc21	7%	x	38%[59 µM]	56µM*!	x	x
CC1CN=C(Nc2ccc(N(C)C)cc2)S1 (stereo unspecified)	9%	u	35µM*	9%	-34%	40µM*
C=CCN1CC[C@@]23c4c5ccc(O)c4O[C@H]2/C(=N\N=C2/CC[C@@]4(O)[C@H]6Cc7ccc(O)c8c7[C@@]4(CCN6CC=C)[C@@H]2O8)CC[C@]3(O)[C@@H]1C5	13%[56.1 µM]	x	x	-10%	x	x
O=S(=O)(c1ccc(Cl)cc1)c1cc(Cl)c(Cl)cc1Cl	-10%	x	x	-20%	x	x
CCCCCCCCCC(CC)c1ccc(S(=O)(=O)O)cc1 (stereo unspecified)	6%	x	11%[59 µM]	18%	x	x
O=c1[nH]c(=S)[nH]c(O)c1N=Nc1cc(S(=O)(=O)Nc2ccc(Cl)cc2)ccc1Cl	-8%	35µM*	u	x	40µM*	35µM*
O=C1NC(=O)N(C2CCCCC2)C(=O)C1C1c2ccccc2C(=O)N1Cc1ccccc1 (stereo unspecified)	4%	-24%	56µM*	2%	40%	6%
Cc1cc2c(cc1C)-n1c(-c3ccccc3)c3c(=O)n(C)c(=O)n(C)c3c1C(c1ccco1)N2 (stereo unspecified)	6%	u	-34%[59 µM]	x	12%	-29%
COc1cc(CN2CC3CC(C2)c2cccc(=O)n2C3)cc(OC)c1OC (stereo unspecified)	-1%	79µM*	-11%[12.7 µM]	-4%	2%	-28%
CC(C)C[C@H](NC(=O)[C@H](Cc1ccccc1)NC(=O)CNC(=O)[C@@H](NC(=O)[C@@H](N)Cc1ccc(O)cc1)[C@H](C)O)C(=O)N[C@H](C(=O)O)[C@H](C)O	-1%	x	33%[59 µM]	-10%	x	x
CCc1nnc(NC(=O)CSc2ccc(-c3ccco3)nn2)s1	22µM*	50µM*	22µM*	28µM*	17%	9%
COC(=O)NC(=S)Nc1ccccc1NC(=S)NC(=O)OC	9%[56.1 µM]	x	x	32µM*	5%	-24%
COc1ccc2[nH]c(C)c(CCNCc3cc(OC)c(OC)c(OC)c3)c2c1	5%	79µM*	22µM*	45µM*	u	2.8µM*
CCOP(=O)(c1ccccc1)C(O)c1ccc(F)cc1 (stereo unspecified)	2%	6%	0.63µM*	22%	28%	5%
COc1ccc(OC)c(C(Nc2ccccc2)P(=O)(OC(C)C)OC(C)C)c1 (stereo unspecified)	1%	-11%	u	13%	19%	0%
CCN1CCN(c2cc(N3CCCC3)c(F)cc2[N+](=O)[O-])CC1	-8%	-38%	45µM*	-13%	-13%	-34%
C=CCc1cccc(C=Nc2c[nH]c(=O)[nH]c2=O)c1O	x	u	-10%	11%	0%	40µM*
CNC(=O)Oc1ccc2c(c1)[C@@]1(C)CCN(C)C1N2C (stereo partly specified)	9%[56.1 µM]	x	3%[2.33 µM]	u	x	x
CCc1ccc(-n2nc(C)c3c(C(=O)NCCc4ccc(OC)c(OC)c4)cc(C)nc32)cc1	3%	19%[57.1 µM]	5%[59 µM]	x	47%	6%
C[N+]1=Cc2cc3c(cc2CC1)OCO3	10%[56.1 µM]	x	x	-6%	x	x
COc1ccc(CNCCc2ccc(Cl)cc2)c(OC)c1OC	x	u	35µM*	1%	u	32µM*
C=CC(=C)C	12%	x	x	x	x	x
Oc1cccc2nc3ccccc3nc12	0%	u	28µM*	-15%	-29%	u
CC(=O)Nc1cc([As](=O)(O)O)ccc1O	-8%	-37%	-2%[59 µM]	-12%	17%	-20%
CCOP(=S)(OCC)Oc1nc(Cl)c(Cl)cc1Cl	50µM*!	108%	-3%[0.501 µM]	35µM*	93%	77%
CC[C@@H]1[C@@H]2C[C@H]3[C@H]4N(C)c5ccccc5[C@@]45C[C@@H]([C@@H]2[C@@H]5O)N3[C@H]1O	14%[21 µM]	x	-1%[21.5 µM]	14%	x	x
CC1=CC(=O)c2c(O)cccc2C1=O	22%[56.1 µM]	x	-98%[2.33 µM]	35µM*!	x	x
NS(=O)(=O)c1ccc(-c2ccc(C=C3C(=O)NC(=S)NC3=O)o2)cc1	x	50µM*	2.5µM*	13µM*	x	x
OCC(O)Cc1ccc2c(c1)OCO2 (stereo unspecified)	8%[56.1 µM]	x	-19%[2.33 µM]	5%	x	x
COc1ccc(-n2c(O)c(/C=C3\C=Nc4ccc(Br)cc43)c(=O)[nH]c2=O)c(OC)c1	x	u	32µM*	-21%	5%	u
